In PubChem BioAssay (Tox21):
Results filed as inconclusive are left out. Unmarked numbers belong to inactive results. The source made the active and inactive calls. The call rests on the fitted dose curve; in most records, active means well fitted cell-killing curve with a large enough effect in the repeat runs; inconclusive means weak or mixed curves, or effect the other way; inactive means flat fitted curve, though single readings scatter.

experiment: cAMP Responsive Elements (CRE) small molecule agonists, cell-based qHTS assay: qHTS cell viability counter screen (AID 2060914); details: CRE-bla HEK293T viability, CellTiter-Glo luminescence, 5 h; series mostly up to 92.4 µM; activity change, negative = cytotoxicity: at the top concentration;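 further: viability read after 3 h of compound exposure; nearly all actives have a fitted effect of over 50% in size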
Source text: National Center for Advancing Translational Sciences [NCATS]
Division of Preclinical Innovation [DPI]
U.S. Environmental Protection Agency [EPA]
National Institutes of Environmental Health Sciences [NIEHS]
National Toxicology Program [NTP]
U.S. Food and Drug Administration [FDA]
CREB (cyclic-AMP Responsive Element Binding Protein) is a cellular transcription factor. It binds to certain DNA sequences called cAMP Responsive Elements (CRE) and regulates the transcription of the genes. […] This cell line can be used to find agonists/antagonists of the cyclic AMP signaling pathway. The activation of the report gene under culture conditions can be detected by fluorescence intensity. This cell line has been used to screen the Tox21 10K compound library to identify agonists that induce oxidative stress. The cytotoxicity of the Tox21 compound library against the CRE-bla cell line was tested in parallel by measuring the cell viability using CellTiter-Glo assay (Promega, Madison, WI) in the same wells.
Tox21 Assay Protocol Summary:
CRE-bla Hek 293T cells were suspended in assay medium (DMEM containing 10% dialyzed FBS, 0.1 mM NEAA, 1 mM sodium pyruvate and 25 mM HEPES) and dispensed at 2,000 cells/5 uL /well into 1536-well black wall/clear bottom plates using a Multidrop Combi (ThermoFisher Scientific, Waltham, MA) dispenser. After the assay plates were incubated at 37 C/5% CO2 for 18 hrs, 23 nL of compounds dissolved in DMSO, positive controls or DMSO only was transferred to the assay plate by a pintool workstation (Kalypsys, San Diego, CA). After the plates were incubated at 37 C/5% CO2 for 3 hrs, 1 uL of LiveBLAzer B/G FRET substrate (Invitrogen, Carlsbad, CA) was added to each well using Bioraptr Flying Reagent Dispenser (FRD, Aurora Discovery, San Diego, CA). The plates were incubated at room temperature for 2 h, then fluorescence intensities were measured using an Envision plate reader (PerkinElmer, Shelton, CT) at Excitation 405nm, Emission 460nm and 530nm. The % activity was determined from the ratio of 460nm/530nm. For cell viability readout that measures cytotoxicity, 4 uL /well of CellTiter-Glo reagent was added into the assay plates using Bioraptr FRD. After 30 min incubation at room temperature, the luminescence intensity in the assay plates was measured using a ViewLux (PerkinElmer, Shelton, CT) plate reader.
On the % scale 0 is the no-effect control and ±100 the full control effect.

SMILES | Potency | activity change, negative = cytotoxicity
C/C=C/C=C/C(=O)O | inactive | –
C=C1C(=C/C=C2\CCC[C@]3(C)[C@@H]([C@H](C)/C=C/[C@@H](O)C4CC4)CC[C@@H]23)C[C@@H](O)C[C@@H]1O | – | 15.8% [at 42.5 µM]
Nc1cc(S(=O)(=O)O)ccc1O | – | -1.7%
CCCCOCCOC(=O)COc1cc(Cl)c(Cl)cc1Cl | – | 6.32%
CCCCCCCCCCOC(=O)c1ccccc1C(=O)OCCCCCCCC | – | 10.3%
CC(C)(C)c1cc(Cc2cc(C(C)(C)C)c(O)c(C(C)(C)C)c2)cc(C(C)(C)C)c1O | inactive | –
Nc1ccccc1N | inactive | –
CCC(CN)=C(c1ccccc1)c1ccccc1 | – | -14.9% [at 42.5 µM]
CC(=O)Nc1ccccc1 | inactive | –
COC(=O)CC#N | – | 0.84%
CCN1C=CN(C)C1C (stereo not given) | – | -8.49%
ONc1ccccc1 | – | -20.7%
CCCOCCC | – | 1.31%
CCC(C)C(=O)OC (stereo not given) | – | 0.245%
O=C1CCCc2ccccc21 | – | 0.599%
O=C1c2ccccc2C(=O)c2cc(Cl)ccc21 | – | 2.19% [at 8.39 µM]
CCN(CC)c1cccc(O)c1 | – | 15.6%
CCNC(=O)NCCCOc1cccc(CN2CCCCC2)c1 | – | -14.2% [at 42.5 µM]
O=C(O)CCn1c2c(c3ccccc31)C[C@H](NS(=O)(=O)c1ccc(F)cc1)CC2 | – | 10.4% [at 42.5 µM]
CCOC(=O)COc1cc(-n2ncc(C(F)(F)F)c(C)c2=O)c(F)cc1Cl | – | 4.5%

SMILES | Potency | activity change, negative = cytotoxicity
IC(I)I | – | -1.81%
CCC1(c2ccccc2)C(=O)NCNC1=O | inactive | –
CCc1ccc2c(c1)C(=O)c1ccccc1C2=O | – | -26%
CC(C)CCCCCCCOC(=O)c1ccc(C(=O)OCCCCCCCC(C)C)c(C(=O)OCCCCCCCC(C)C)c1 | – | 4.3%
CCCCCN(CCCOC)C(=O)C(CCC(=O)O)NC(=O)c1ccc(Cl)c(Cl)c1 (stereo not given) | – | -6.21% [at 42.5 µM]
C1CCC(SSC2CCCCC2)CC1 | – | 9.15%
CCCCCCCCCCc1ccccc1 | – | 7.69%
CC1=C(CC=O)C(C)(C)CCC1 | – | -2.88%
CC1CCCCC1 | – | -11.2%
O=C(NC(Cc1cc(=O)[nH]c2ccccc12)C(=O)O)c1ccc(Cl)cc1 (stereo not given) | – | 0.8% [at 42.5 µM]
Clc1sc(Cl)c(Cl)c1Cl | – | -4.24%
Cc1c2ccccc2c(C)c2c1ccc1ccccc12 | inactive | –
CN1CCN(C2Cc3ccccc3Sc3ccc(Cl)cc32)CC1 (stereo not given) | – | -7.4% [at 42.5 µM]
Nc1ncnc(Nc2ccccc2)n1 | – | 5.14% [at 42.5 µM]
O=CN1CCOCC1 | – | -3.95%
Nc1cc(=O)[nH]c(N)n1 | – | -4.19% [at 42.5 µM]
O=C(O)C(=O)Nc1cccc(-c2nn[nH]n2)c1 | – | 12.7% [at 42.5 µM]
CC(C)CCOCc1ccccc1 | – | 5.12%
Nc1ccccc1[N+](=O)[O-] | – | -0.663%
C=CC1CC2C=CC1C2 (stereo not given) | – | -6.21%
